These results are taken from article PMC11062922 (Nature Chemical Biology, 2023).

Common to all, as to parameters: species or system human, MV4-11 + K-562 + COLO205 + SK-N-BE2 + OVCAR-8
The test system of one assay is ADCK3. The conditions noted are these: read-out: apparent Kd, n = 1.
A further assay deals with AKT2. The conditions noted are these: read-out: apparent Kd, compound concentrations: 100 nM and 1000 nM (sheet 'Samples'), n = 1.
In a further assay the test system is ATM. The following applies: read-out: apparent Kd, compound concentrations: 100 nM and 1000 nM (sheet 'Samples'), n = 1.
A further assay has as its system CAMK4. The conditions noted are these: read-out: apparent Kd; compound concentrations: 100 nM and 1000 nM (sheet 'Samples'), CATDS: 7.7064865846565897E-2; n = 1.
The test system of another assay is CDK6. The conditions noted are these: read-out: apparent Kd; compound concentrations: 100 nM and 1000 nM (sheet 'Samples'), CATDS: 7.4930063387868798E-2; n = 1.
For a further assay, the system named is CDKL5. The conditions noted are these: read-out: apparent Kd; compound concentrations: 100 nM and 1000 nM (sheet 'Samples'), CATDS: 9.7869696626463096E-2; n = 1.
For another assay, the system named is CSNK1E. The following applies: read-out: apparent Kd, n = 1.
For another assay, the system named is CSNK2A1;CSNK2A3. The following applies: read-out: apparent Kd; compound concentrations: 100 nM and 1000 nM (sheet 'Samples'), CATDS: 6.2096943354302901E-2; n = 1.
A further assay relates to MAP2K1. The conditions noted are these: read-out: apparent Kd, compound concentrations: 100 nM and 1000 nM (sheet 'Samples'), n = 1.
Another assay has as its system MAP2K2. The conditions noted are these: read-out: apparent Kd; compound concentrations: 100 nM and 1000 nM (sheet 'Samples'), CATDS: 6.9306858675437497E-2; n = 1.
Another assay has as its system NNT. The conditions noted are these: read-out: apparent Kd; compound concentrations: 100 nM and 1000 nM (sheet 'Samples'), CATDS: 7.4633464586539203E-2; n = 1.
For the next assay, the system named is NQO1. The conditions noted are these: read-out: apparent Kd, compound concentrations: 100 nM and 1000 nM (sheet 'Samples'), n = 1.
For another assay, the system named is RIOK2. The conditions noted are these: read-out: apparent Kd, compound concentrations: 100 nM and 1000 nM (sheet 'Samples'), n = 1.
The test system of another assay is ADCK1. The conditions noted are these: read-out: apparent Kd; compound concentrations:100 nM and 1000 nM (sheet 'Samples'); n = 1.
A further assay deals with CIT. The conditions noted are these: read-out: apparent Kd; compound concentrations:100 nM and 1000 nM (sheet 'Samples'); n = 1.
A further assay relates to CSNK1D. The conditions noted are these: read-out: apparent Kd, n = 1.
The next assay deals with T1, DJA1.
T1 construct: gene DNAJA1
The following applies: read-out: apparent Kd; compound concentrations:100 nM and 1000 nM (sheet 'Samples'); n = 1.

The next assay relates to GAK. The following applies: read-out: apparent Kd; compound concentrations:100 nM and 1000 nM (sheet 'Samples'); n = 1.
Another assay deals with IARS. The following applies: read-out: apparent Kd; compound concentrations:100 nM and 1000 nM (sheet 'Samples'); n = 1.
The subject of a further assay is PIK3CD. The conditions noted are these: read-out: apparent Kd, n = 1.
Another assay concerns PRKACB. The following applies: read-out: apparent Kd; compound concentrations:100 nM and 1000 nM (sheet 'Samples'); n = 1.
Another assay concerns PRKCD. The conditions noted are these: read-out: apparent Kd; compound concentrations:100 nM and 1000 nM (sheet 'Samples'); n = 1.
The test system of a further assay is PRKCQ. The conditions noted are these: read-out: apparent Kd; compound concentrations:100 nM and 1000 nM (sheet 'Samples'); n = 1.
Another assay deals with PRKD2. The following applies: read-out: apparent Kd; compound concentrations:100 nM and 1000 nM (sheet 'Samples'); n = 1.
The test system of a further assay is PRKD3. The following applies: read-out: apparent Kd; compound concentrations:100 nM and 1000 nM (sheet 'Samples'); n = 1.
In another assay the test system is TNIK. The following applies: read-out: apparent Kd; compound concentrations:100 nM and 1000 nM (sheet 'Samples'); n = 1.
The test system of a further assay is BMPR2. The conditions noted are these: read-out: apparent Kd; compound concentrations: 100 nM and 1000 nM (sheet 'Samples'), CATDS: 0.122163431962668; n = 1.
A further assay relates to CSNK1A1. The following applies: read-out: apparent Kd, compound concentrations: 100 nM and 1000 nM (sheet 'Samples'), n = 1.
The subject of a further assay is PKN2. The conditions noted are these: read-out: apparent Kd; compound concentrations: 100 nM and 1000 nM (sheet 'Samples'), CATDS: 0.12366746425094501; n = 1.
The next assay has as its system AKT1. The following applies: read-out: apparent Kd; compound concentrations: 100 nM and 1000 nM (sheet 'Samples'), CATDS: 0.104224113270125; n = 1.
The next assay concerns ZAK. The following applies: read-out: apparent Kd; compound concentrations: 100 nM and 1000 nM (sheet 'Samples'), CATDS: 0.14081253885296899; n = 1.
A further assay deals with PI4KA. The following applies: read-out: apparent Kd; compound concentrations: 100 nM and 1000 nM (sheet 'Samples'), CATDS: 8.9803456150084393E-2; n = 1.
The subject of another assay is PIK3CA. The following applies: read-out: apparent Kd; compound concentrations: 100 nM and 1000 nM (sheet 'Samples'), CATDS: 0.36477997446567001; n = 1.
For a further assay, the system named is PIK3CB. The conditions noted are these: read-out: apparent Kd; compound concentrations: 100 nM and 1000 nM (sheet 'Samples'), CATDS: 0.118363122139114; n = 1.
The test system of a further assay is PIK3CG. The conditions noted are these: read-out: apparent Kd; compound concentrations: 100 nM and 1000 nM (sheet 'Samples'), CATDS: 0.133003472389642; n = 1.
A further assay concerns PRKDC. The following applies: read-out: apparent Kd; compound concentrations: 100 nM and 1000 nM (sheet 'Samples'), CATDS: 9.9642367307020793E-2; n = 1.
A further assay has as its system SRRT. The following applies: read-out: apparent Kd; compound concentrations: 100 nM and 1000 nM (sheet 'Samples'), CATDS: 7.4591136223679494E-2; n = 1.
The test system of another assay is TOP2B. The conditions noted are these: read-out: apparent Kd; compound concentrations: 100 nM and 1000 nM (sheet 'Samples'), CATDS: 7.4747311850649895E-2; n = 1.
The subject of another assay is ADRBK1. The conditions noted are these: read-out: apparent Kd; compound concentrations:100 nM and 1000 nM (sheet 'Samples'); n = 1.
Another assay concerns MAPK11. The conditions noted are these: read-out: apparent Kd; compound concentrations:100 nM and 1000 nM (sheet 'Samples'); n = 1.
For the next assay, the system named is MAPKAPK2. The following applies: read-out: apparent Kd; compound concentrations:100 nM and 1000 nM (sheet 'Samples'); n = 1.
The mark [1] stands for this setting: compound concentrations:100 nM and 1000 nM (sheet 'Samples').

Structures are written as SMILES. Read-outs that look alike come from different tables or passages of the source.

On to `Cc1nc(-c2ccccc2)n2nc(NCCCN3CCOCC3)ncc12` [GW874091X], for which the potency estimated from few doses in the assay on ADCK3 (compound concentrations: 100 nM and 1000 nM (sheet 'Samples'), CATDS: 9.8029447870553399E-2) is 915 nM; in the assay with AKT2 (CATDS: 6.9315360856789104E-2), 1850 nM; with ATM (CATDS: 0.21297510466852801) it was 287 nM; with CAMK4, 1460 nM; in the assay on CDK6, 1550 nM; in the assay on CDKL5, 917 nM. Besides, the potency estimated from few doses is 2210 nM in the assay with CSNK1E (compound concentrations: 100 nM and 1000 nM (sheet 'Samples'), CATDS: 6.4509222244259798E-2); 2450 nM in the assay on CSNK2A1;CSNK2A3; 2410 nM in the assay on MAP2K1 (CATDS: 6.2459835665012599E-2); 1850 nM in the assay with MAP2K2; 1560 nM in the assay on NNT; 1240 nM with NQO1 (CATDS: 8.3466895844620997E-2). In the assay on RIOK2 (CATDS: 6.3640535742752496E-2), the potency estimated from few doses is 2290 nM.

Regarding `Cc1n[nH]c2ccc(-c3cc(OC[C@@H](N)Cc4ccccc4)cnc3-c3ccoc3)cc12.Cc1n[nH]c2ccc(-c3cc(OC[C@@H](N)Cc4ccccc4)cnc3-c3ccoc3)cc12.O=C(O)C(F)(F)F.O=C(O)C(F)(F)F` [GSK507358A], the potency estimated from few doses in the assay on ADCK1 was 1140 nM; in the assay on CIT it was 1120 nM; with CSNK1D (setting [1]), 711 nM; with CSNK1E (setting [1]) it was 1160 nM; in the assay on DJA1, 890 nM; in the assay on GAK, 1500 nM. The potency estimated from few doses with IARS was 2080 nM; in the assay with PIK3CD (setting [1]), 108 nM; with PRKACB, 1740 nM; in the assay with PRKCD it was 1510 nM; with PRKCQ, 1580 nM; with PRKD2 it was 690 nM. The results for the potency estimated from few doses with PRKD3 and in the assay with TNIK were 353 nM and 141 nM, respectively.

Take `Cc1cc(C)c2c(n1)sc1c(N)ncnc12` [RO4241967-000]: the potency estimated from few doses was 987 nM with ADCK3 (compound concentrations: 100 nM and 1000 nM (sheet 'Samples'), CATDS: 0.164080926877189); 2210 nM in the assay on BMPR2; 453 nM in the assay on CSNK1A1 (CATDS: 0.24698540566434601); 417 nM in the assay on CSNK1D (compound concentrations: 100 nM and 1000 nM (sheet 'Samples'), CATDS: 0.25978966817559301); 864 nM with CSNK1E (compound concentrations: 100 nM and 1000 nM (sheet 'Samples'), CATDS: 0.174355768455381); 2120 nM in the assay on PKN2.

For the compound `COc1cccc(-n2cnc3c(N)ncnc32)c1` [SKF-97416], the potency estimated from few doses in the assay on ADCK3 (compound concentrations: 100 nM and 1000 nM (sheet 'Samples'), CATDS: 0.45631454504768898) is 155 nM; in the assay on AKT1, 2120 nM; in the assay with AKT2 (CATDS: 0.10421017655023999) it was 2120 nM; in the assay on CSNK1A1 (CATDS: 0.102191451764392), 2240 nM; with MAP2K1 (CATDS: 0.110237039965707) it was 1830 nM; in the assay with NQO1 (CATDS: 0.123163223225838), 1400 nM. The potency estimated from few doses in the assay with RIOK2 (CATDS: 0.117096482211817) is 1580 nM; in the assay on ZAK it was 1050 nM.

Regarding `Nc1ncc(-c2ccc3nccc(-c4ccncc4)c3c2)cc1S(=O)(=O)N1CCOCC1` [GSK1627798A], the potency estimated from few doses in the assay with ADCK3 (compound concentrations: 100 nM and 1000 nM (sheet 'Samples'), CATDS: 7.8381532556713998E-2) is 1520 nM; in the assay on PI4KA it was 893 nM; in the assay on PIK3CA, 11.1 nM; with PIK3CB, 366 nM; in the assay with PIK3CD (compound concentrations: 100 nM and 1000 nM (sheet 'Samples'), CATDS: 0.63403927390637105), 3.67 nM; in the assay on PIK3CG, 258 nM. For the same compound, the potency estimated from few doses in the assay with PRKDC was 627 nM; with SRRT, 1900 nM; in the assay with TOP2B it was 1880 nM.

For the compound `CNC(=O)c1ccc(C)c(-n2c(C)cc(OCc3ccc(F)cc3F)c(Br)c2=O)c1` [PFE-PKIS_41], the potency estimated from few doses in the assay with ADCK3 (setting [1]) is 1260 nM; in the assay on ADRBK1, 1490 nM; with MAPK11 it was 34.7 nM; with MAPKAPK2, 23.3 nM.

Regarding `COc1ccc(CNC(=O)c2ccc(-c3cc(-c4nnc(C)o4)ccc3C)cc2)cc1` [GW701032X], the potency estimated from few doses was 731 nM in the assay on ADCK3 (compound concentrations: 100 nM and 1000 nM (sheet 'Samples'), CATDS: 0.40395097893739401); 260 nM in the assay with ATM (CATDS: 0.655973384718888).
